Screening results deposited in PubChem by National Center for Advancing Translational Sciences (NCATS).
Sampled rows, rich in hits. Any-hit rate of the full collection: about 3.4%.
Tau fibril ThT – blocks human tau fibril formation measured by thioflavin T. AID 1460. actives 2.1% (n = 270,000). recombinant tau K18 P301L, heparin-induced fibrillization, ThT fluorescence. Potency, µM (titrated, usually from 57.4 µM), without a hit: at the top dose activity, negative = inhibition, most hits filed as inhibitors; further: nearly all actives have a fitted effect of over 55% in size
Target sequence (P10636 561-689 P618L limits assumed): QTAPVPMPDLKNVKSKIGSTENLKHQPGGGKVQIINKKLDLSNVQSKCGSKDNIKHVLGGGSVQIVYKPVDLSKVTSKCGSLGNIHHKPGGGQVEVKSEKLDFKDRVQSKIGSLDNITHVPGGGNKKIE
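ThT emission at 510 nm, taken 1 hr after adding 30 uM dye, quantifies aggregates formed when 20 uM heparin acts on human tau K18 P301L for 6 hr at 37 C.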
Tau fibril FP – blocks human tau fibril formation measured by polarization; K18 P301L tau heparin fibrillization, Alexa594 FP, 6 h; Potency, µM (titrated, usually from 57.7 µM), inactives show at the highest dose activity, negative = inhibition, actives largely listed as inhibitors; actives 0.39% (n = 280,000); AID 1468; further: nearly all actives have a fitted effect of over 55% in size
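K18 P301L tau (15 uM unlabeled/0.24 uM Alexa 594-labeled, final) + compound + heparin 20 uM final; 100 mM NaOAc pH 7; 6 hr 37 C; ThT 30 uM final added, 1 hr RT; FP ex 555/em 632 nm.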
GoLoco inh red – blocks human Gai1 binding to RGS12 GoLoco peptide, red readout; AID 880; Potency, µM (top dose mostly 61.6 µM), inactives show top-dose activity, negative = inhibition, usual class: inhibitors; Gai1:RGS12 GoLoco peptide FP, rhodamine, 10 min; actives 0.44% (n = 230,000); P63096; active means well fitted inhibition curve with a large enough effect, not every such curve was filed as active; inactive means no such curve, though single readings can be large or run the other way; further: nearly all actives have a fitted effect of over 30% in size
Target sequence (P63096 whole entry, looked up): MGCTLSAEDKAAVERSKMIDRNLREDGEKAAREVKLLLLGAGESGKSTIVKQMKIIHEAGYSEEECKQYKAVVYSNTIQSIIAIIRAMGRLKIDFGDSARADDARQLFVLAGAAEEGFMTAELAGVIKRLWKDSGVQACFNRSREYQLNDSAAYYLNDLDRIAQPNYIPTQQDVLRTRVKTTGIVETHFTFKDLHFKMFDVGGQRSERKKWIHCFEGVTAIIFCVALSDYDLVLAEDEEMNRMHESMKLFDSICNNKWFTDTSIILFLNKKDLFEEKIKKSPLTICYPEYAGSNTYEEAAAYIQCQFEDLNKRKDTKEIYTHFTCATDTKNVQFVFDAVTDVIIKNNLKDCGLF
Tau fluor counter – counter-screen for tau fibril formation inhibitors. tau K18 P301L Alexa594 fluorescence, heparin fibrillization. Potency, µM (top dose mostly 57.7 µM), without a hit: at the highest dose activity change, negative = decrease. AID 1463. actives 0.93% (n = 280,000); further: nearly all actives have a fitted effect of over 55% in size
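Human tau K18 P301L (15 uM unlabeled, 0.24 uM Alexa 594-labeled) in 100 mM sodium acetate pH 7 with 20 uM heparin, 6 hr at 37 C. ThT 30 uM added, 1 hr ambient; Alexa 594 FP and total fluorescence read at 555/632 nm.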
JMJD2E inh – blocks human JMJD2E demethylase activity; actives 1.6% (n = 230,000); B2RXH2; Potency, µM (titrated, usually from 57.1 µM), for the others: top-dose activity change, negative = inhibition, usual class: inhibitors; JMJD2E catalytic domain, FDH-coupled NADH fluorescence (FDH is formaldehyde dehydrogenase);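 further: 0% = wells with enzyme and -100% = buffer wells without enzyme; nearly all actives have a fitted effect of over 50% in size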
Starred values were filed as active, the others as inactive; ? = inconclusive; . = no result given; [ ] = another dose, or the depositor's remark. Unless noted, the call rests on the fitted dose curve; in most records, active means well fitted curve in the direction sought with a large enough effect; inconclusive means small, poorly fitted or top-dose-only effect, or another doubt; inactive means no such curve, though single readings can be large; an effect the other way counts as inactive or inconclusive. Unless noted, on the % scale 0 is the no-effect control and ±100 the full control effect; potency means the concentration at half of the fitted maximal effect.

SMILES	Tau fibril ThT	Tau fibril FP	GoLoco inh red	Tau fluor counter	JMJD2E inh
COc1cccc(NC(=O)CSc2ncc(S(=O)(=O)c3ccc(C)c(C)c3)c(=O)[nH]2)c1	4%	10%	.	-1%	.
C[N+](C)(C)C/C=C1/COCO1	-7%	6%	10µM*	-1%	-14%
N#Cc1c(N2CCCC2)nc(N)c2c(N)nc(N3CCCC3)cc12	?	11%	-2%	13µM*[quencher]	?
CCOCCCNC(=O)c1ccc(-n2c(-c3ccccc3)cc3c2CCCCC3)cc1	13%	20µM*	.	?	.
O=c1[nH]c(-[n+]2ccccc2)c(/C=N/NC([S-])=Nc2ccccc2)s1	28µM*	?	9%	-23%	-29%
CC(=O)Nc1cccc(Nc2nc(-c3ccccc3)nc3ccccc23)c1	14%	?	0%	?	?
Cc1ccc(C(=O)c2oc3ccccc3c2NC(=O)Cc2coc3c(C)c(C)ccc23)cc1	-4%	-12%	.	-13%	.
Cc1noc(/C=C/c2cccs2)c1S(=O)(=O)N1CCC(C(=O)NCc2ccccc2Cl)CC1	12%	?	.	-20%	.
N#C/C(=C/c1ccc(-c2ccc(S(N)(=O)=O)cc2)o1)c1nc2ccccc2s1	11µM*	-4%	65%	?	1%
Fc1ccc(-c2cc(-c3ccc(F)cc3)c3c(n2)-c2cc(F)ccc2OC3)cc1	-1%	-9%	.	-6%	.
CCN(CC)c1ccc(CN(C(=O)Cc2coc3ccc(C)cc23)C2CCS(=O)(=O)C2)cc1 (centres undefined)	?	8%	.	-27%	.
O=C(c1ccc([N+](=O)[O-])cc1)N1CCN(c2ccc(Nc3ccccc3)nn2)CC1	?	1%	.	?	.
CCN(C(=O)CSc1nc2n[nH]c(C)c2c(=N)n1-c1cccc(OC)c1)c1cccc(C)c1	-5%	2%	.	?	.
O=C(Nc1ccc2c(c1)OCCO2)Nc1ccc2c(c1)OCO2	?	?	0%	?	-11%
OCCN(CCO)c1ccc(C(c2ccccc2Cl)c2ccc(N(CCO)CCO)cc2Cl)c(Cl)c1	?	17%	.	11µM*[quencher]	-20%
COc1ccc(Nc2nc(-c3cccc([N+](=O)[O-])c3)nc3ccccc23)c(OC)c1	-4%	?	11%	?	3%
O=C(Nc1nc(=S)ss1)c1ccc(Cl)cc1Cl	32µM*	?	-5%	-10%	-7%
Cc1nnc(SCC(=O)Nc2cc(S(=O)(=O)N3CCCC3)ccc2Cl)s1	-12%	-1%	20%	-20%	5%
COc1ccc(Nc2cc(C)nc(NCc3ccccc3)n2)cc1	?	4%	10%	35µM*[quencher]	0%
O=C(Nc1cc(F)cc(F)c1)c1ccc(NCCc2ccccc2)c([N+](=O)[O-])c1	7%	9%	-14%	-1%	1%
CC1=NC(=O)C(N=Nc2ccccc2C(=O)O)N1c1ccccc1 (centres undefined)	5µM*	11%	15%	-1%	0%
CCCc1cc(-c2[nH]ncc2-c2ccc3c(c2)OCCCO3)c(O)cc1OC	?	-13%	-4%	10µM*[quencher]	?
S=c1nc[nH]c2nc[nH]c12	-5%	-2%	-16%	-8%	20µM*
CCOC(=O)c1c(-c2ccccc2)csc1NC(=O)c1nc(S(=O)(=O)CC)ncc1Cl	13µM*	?	.	?	.
COc1ccc(-c2ccc(C3C(C#N)=C(N)Oc4n[nH]c(C)c43)o2)cc1 (centres undefined)	4.5µM*	-1%	7%	?	-15%
SMILES	Tau fibril ThT	Tau fibril FP	GoLoco inh red	Tau fluor counter	JMJD2E inh
N.N.O=C(O)C1(C(=O)O)CCC1.[Pt]	3.2µM*	2.8µM*	-12%	-25%	11µM*
CCOc1ccc(CCNC(=O)c2sc3ncccc3c2-n2cccc2)cc1OCC	?	-6%	.	-11%	.
CN(C)/C=C1\NC(=S)N(c2ccccc2)C1=O	-13%	-3%	-10%	0%	-3%
Cn1nc(C(C)(C)C)cc1NC(=O)Nc1cc(Cl)cc(Cl)c1	-9%	25µM*	-16%	7.1µM*[quencher]	-4%
O=C(Nc1ccccc1)c1ccc2c(O)c(S(=O)(=O)c3ccc(Cl)cc3)c(=O)[nH]c2c1	5%	-4%	.	-11%	.
C/C(=N\Nc1cc(C)nc(-c2ccccc2O)n1)c1ccccc1O	?	?	3%	10µM*[quencher]	?
Cc1ccc2nc(-c3ccc(Cl)s3)c(Nc3ccc4c(c3)OCCO4)n2c1	-15%	10%	.	?	.
CC1=Nc2cc(C(=O)NCCc3ccc(Cl)cc3)ccc2Sc2c(C)ccc(C)c21	-9%	-19%	.	-23%	.
COc1ccccc1CNC(=O)c1c(O)c2cc(OC)c(OC)cc2[nH]c1=O	-5%	1%	.	2%	3.5µM*
CC(=O)Nc1ccc2nc3c(=O)n(C)c(=O)n(C)c3nc2c1	18µM*	?	0%	-27%	?
COc1cc2c(cc1OC)C(COc1ccc3c(C)cc(=O)oc3c1)N(C(=O)Cc1ccc(F)cc1)CC2 (centres undefined)	-2%	0%	.	-4%	.
Cc1ccccc1-n1nc(CO)c(C(=O)NCC(c2ccccc2)c2ccccc2)n1	-8%	-1%	.	-16%	.
CC(=O)N1N=C(c2ccccc2)OC1c1ccc([N+](=O)[O-])s1 (centres undefined)	?	?	5%	-18%	14µM*
CC(=O)Oc1c(C)cc(Cl)cc1C(=O)Nc1ccc([N+](=O)[O-])cc1Cl	2.8µM*	1%	1%	?	5%
CC1(C)C2CCC1(C)C(OCC[N+](C)(C)CC(=O)OC1CCCCC1)C2 (centres undefined)	-7%	10%	7%	8%	2%
CCOC(=O)Cn1c(=O)oc2cc(S(=O)(=O)N3CCN(c4ccc(F)cc4)CC3)ccc21	2%	-5%	.	-8%	.
CCc1ccc(S(=O)(=O)c2nnn(-c3cccc(C)c3)c2N)cc1	-12%	-4%	.	?	.
Cc1ccc(-n2ncc(C(=O)Nc3ccc4c(c3)OCO4)c2C2CCN(C(=O)OC(C)(C)C)CC2)cc1	?	-4%	.	13µM*[quencher]	.
O=C(N/N=C/c1c(O)ccc2ccccc12)c1ccc[n+](CCO)c1	?	5%	10%	-18%	32µM*
CC1=NN(C(N)=S)C(=O)C1N=Nc1ccccc1C (centres undefined)	10µM*	4%	20%	-15%	6%
N#CC1=C(N)Oc2c(O)cc3ccccc3c2C1c1ccsc1 (centres undefined)	?	?	4%	16µM*[quencher]	?
C[C@H]1c2cccc(O)c2C(O)=C2C(=O)[C@]3(O)C(O)=C(C(N)=O)C(=O)C(N(C)C)[C@@H]3[C@@H](O)C21 (some centres undefined)	?	-8%	-1%	-22%	?
COc1cccc(CNS(=O)(=O)c2ccc3[nH]c4c(c3c2)CCCCC4)c1	-9%	?	.	13µM*[quencher]	.
Cc1cc(=O)[nH]c(SCC(=O)/C=C2\N(C)c3ccccc3C2(C)C)n1	?	?	125%	25µM*[fluorescent]	?
COc1ccc2c(c1)-c1nc(/N=C/c3ccc(O)c(OC)c3)sc1CC2	32µM*	?	-15%	-24%	?
